Screening data from PubChem.
In the library only some 7.5% were active in any assay of this set; here they are far more common.
NPC1 promoter act – activators of NPC1 promoter | hit rate 2.4% among 320,000 | Potency, µM (top dose mostly 9.22 µM), inactives show top-dose activation, most hits filed as activators | Huh7 NPC1 promoter luciferase reporter, 24 h | AID 485313; further: % of control where 0% means no effect; nearly all actives have a fitted effect of over 60% in size
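Cells: Huh7 expressing luciferase under the NPC1 promoter, 1500/well. Seeded 2 h, compound added, incubated 24 h at 37 °C. Luciferase reagent, 10 min ambient, then luminescence.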
FLuc modulator – firefly luciferase modulation, counter-screen for miR-21 project; P08659; purified FLuc, Km substrates, luminescence inhibition; Potency, µM (titrated, usually from 57.5 µM), without a hit: at the top dose activity change, negative = inhibition, most hits filed as inhibitors; hit rate 6.9% among 360,000;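 further: plate controls were vehicle for no effect and reference inhibitor for full effect; nearly all actives have a fitted effect of over 55% in size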
Target sequence (P08659 whole entry, looked up): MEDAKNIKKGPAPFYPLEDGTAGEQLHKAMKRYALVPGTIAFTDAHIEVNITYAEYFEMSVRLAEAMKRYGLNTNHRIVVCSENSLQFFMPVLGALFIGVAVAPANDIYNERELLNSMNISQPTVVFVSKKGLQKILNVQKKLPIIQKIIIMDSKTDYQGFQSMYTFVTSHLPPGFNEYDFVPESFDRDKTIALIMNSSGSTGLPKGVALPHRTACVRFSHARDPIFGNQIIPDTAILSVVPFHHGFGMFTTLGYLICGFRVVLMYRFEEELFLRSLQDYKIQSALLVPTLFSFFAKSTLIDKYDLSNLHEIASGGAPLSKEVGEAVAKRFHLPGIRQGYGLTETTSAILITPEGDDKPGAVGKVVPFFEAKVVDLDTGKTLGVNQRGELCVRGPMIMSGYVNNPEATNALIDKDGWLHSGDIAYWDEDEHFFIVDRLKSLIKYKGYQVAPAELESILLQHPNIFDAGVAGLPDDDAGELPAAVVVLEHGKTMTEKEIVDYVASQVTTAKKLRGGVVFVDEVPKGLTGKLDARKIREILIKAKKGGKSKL
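Biochemical qHTS of compounds, final roughly 60 µM downward over six points, against 10 nM purified firefly luciferase using Km concentrations of substrates (10 uM D-luciferin, 10 uM ATP) in Tris acetate pH 7.5 buffer; luminescence output.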
Rab9 prom act – Rab9 promoter activation. AID 485297. Huh7 Rab9 promoter-luciferase reporter, luminescence, 24 h. hit rate 2.8% among 320,000. Potency, µM (top dose mostly 9.22 µM), for inactives: at the highest dose activation, negative = inhibition, most hits filed as activators; further: % of control where 0% means no effect; nearly all actives have a fitted effect of over 60% in size
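Luciferase signal after 10 min detection reagent at ambient indicates Rab9 promoter upregulation; stably transfected Huh7 cells were treated 24 h with compound in DMSO at 37 °C, 5% CO2.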
SMN2 splice enh – enhancers of SMN2 splice variant expression | hit rate 2.8% among 210,000 | Potency, µM (series often up to 46.1 µM), without a hit: at the highest dose activity change, positive = activation, actives largely listed as activators | AID 1458 | HEK293 SMN2-luciferase splicing reporter, luminescence, 30-36 h; further: % of control where 0% means no effect; nearly all actives have a fitted effect of over 55% in size
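qHTS luciferase splicing reporter: luminescence rises when SMN2 exon 7 is included in transfected HEK293 cells. Compound exposure lasted 30-36 h at 37C, with 4.5 mM final sodium butyrate as control, followed by a ONE-Glo read.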
Luc counter – blocks Kinase-Glo luciferase, a counter-screen artifact | Kinase-Glo luciferase, ATP luminescence, 8 min | hit rate 0.28% among 200,000 | Potency, µM (series often up to 38.3 µM), for the others: at the highest dose activity change, negative = inhibition, hits mostly inhibitors; further: on the % scale 0 is the no-effect control and ±100 the full control effect; nearly all actives have a fitted effect of over 60% in size
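Compound is pinned into ATP-containing buffer (10 uM ATP, imidazole pH 7.2, 7 mM MgCl2). Kinase-Glo luciferase reagent is then added. Light output is recorded following an 8-min room-temperature incubation.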
ELG1 genotox – induces genotoxicity in HEK293T cells with luciferase-tagged ELG1 | AID 504466 | Potency, µM (highest dose often 46 µM), without a hit: at the top dose activity change, positive = activation, actives largely listed as activators | hit rate 1.3% among 330,000 | HEK293T ELG1-luciferase reporter, luminescence, 16 h; further: % of control where 0% means no effect; nearly all actives have a fitted effect of over 60% in size
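Genotoxic stress is detected as increased luminescence from luciferase-tagged ELG1 in HEK293T cells, measured with ONE-Glo after a 16 hr treatment at 37 °C.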
Starred values were filed as active, the others as inactive; ? = inconclusive; . = not tested or not shown; [ ] = remark or other dose. The call rests on the fitted dose curve; in most records, active means well fitted curve in the direction sought with a large enough effect; inconclusive means small, poorly fitted or top-dose-only effect, or another doubt; inactive means no such curve, though single readings can be large; an effect the other way counts as inactive or inconclusive. Potency means the concentration at half of the fitted maximal effect.

SMILES | NPC1 promoter act | FLuc modulator | Rab9 prom act | SMN2 splice enh | Luc counter | ELG1 genotox
O=C(COc1ccccc1-c1nnc(-c2ccccc2)o1)Nc1ccc(Br)cc1F | . | 4.8µM* | . | . | . | .
O=C(Nc1ccc2[nH]ccc2c1)c1cccs1 | 1.6µM* | 9.5µM* | 2µM* | . | . | ?
Cc1cc(C)n(-c2ccc(C(=O)Nc3ccc(N4CCOCC4)cc3)cc2)n1 | 18% | -13% | 9% | -64% | -4% | -18%
CCOC(=O)CNC(=O)Nc1nnc(-c2ccc(OCC)cc2)o1 | 23% | 12µM* | 3% | -7% | 0% | 8%
C/C(=N\NC(=O)c1cc2c(s1)CCC(C)C2)c1ccc[nH]1 (stereo not given) | 1.8µM* | 0.76µM* | 1.6µM* | . | . | ?
COc1ccccc1/C=C(\C#N)C(=O)c1cccn1C | -5% | 11µM* | 2% | . | . | 0%
O=C(CCn1c2c(c3ccccc31)CCCC2)NNC(=O)c1ccccc1C(=O)O | 6% | 27µM* | -3% | . | . | -1%
Cn1c(=N)n(CC(=O)c2ccccc2)c2ccccc21 | 3.2µM* | 1.2µM* | 1.1µM* | . | . | 0.37µM*
Cc1ccc(C(=O)/C=C/c2ccc(Br)cc2)o1 | -4% | 2.4µM* | -2% | -5% | -6% | 10%
N#C/C(=C\c1ccc(N2CCCCC2)o1)C(=O)Nc1cccc(Br)c1 | 2.5µM* | 2.7µM* | 2µM* | -15% | -5% | ?
Cc1nn(C)c(C)c1CNC(=O)Nc1ccc(Cl)cc1 | ? | ? | 3.2µM* | 27% | 2% | ?
Cc1ccc(-c2cc(C(=O)N/N=C/c3c(C)nn(C)c3C)c3ccccc3n2)c(C)c1 | 0% | ? | 7% | -2% | 17% | 5%
CC(C)c1ccc(NC(=O)Nc2cnccn2)cc1 | ? | 6.7µM* | ? | . | . | ?
CCc1[nH]nc(C(=O)N/N=C/c2ccncc2)c1C | 2.8µM* | 11µM* | 3.2µM* | . | . | 23µM*
C=CCOc1c(Br)cc(/C=N/Nc2ccc(C(=O)O)cc2)cc1OCC | 2.8µM* | 30µM* | 3.5µM* | 8.9µM* | 2% | ?
CC1=C(C(=O)Nc2ccc(F)cc2F)C2(CCN(C(C)C)CC2)OC1=O | . | 2% | . | . | . | .
COc1cccc(-c2nc(SCC(=O)Nc3ccc4c(c3)OCCO4)c(-c3ccccc3)[nH]2)c1 | . | 5.4µM* | . | -20% | . | .
O=C(NCCc1c[nH]c2ccccc12)C(=O)NCC1OCCCN1S(=O)(=O)c1cc(F)ccc1F (stereo not given) | -4% | -1% | -5% | -13% | 1% | -21%
Cc1nn2c(=O)cc(COC(=O)c3cccc(NC(=O)COc4ccccc4C)c3)nc2s1 | . | 24µM* | . | . | . | .
O=C(/C=C/c1ccccc1)Nc1cccc(C(=O)O)c1 | ? | 0.067µM* | ? | . | -19% | -15%
COc1cccc(CNC(=O)CN(c2ccc(C(C)C)cc2)S(=O)(=O)c2c(C)noc2C)c1 | -1% | -1% | 2% | 1% | . | -3%
O=c1cc(-c2ccc(O)cc2)oc2cc(OC3OC(CO)C(O)C(O)[C@H]3O[C@@H]3OC[C@@](O)(CO)C3O)cc(O)c12 (stereo not given in full) | . | . | . | -6% | 0% | .
Nc1c(C(=O)N2CCCCCC2)oc2ccccc12 | -2% | -20% | 16% | . | . | 9%
O=C(O)c1cc(N/N=C/c2cccnc2)ccc1Cl | 26% | 19µM* | 24% | . | . | 5%
O=C(CSc1ccc(-c2cccc([N+](=O)[O-])c2)nn1)N1CCCC1 | 1% | -9% | 14% | -6% | -5% | 8%
SMILES | NPC1 promoter act | FLuc modulator | Rab9 prom act | SMN2 splice enh | Luc counter | ELG1 genotox
C/C(=N\Nc1nc2ccccc2[nH]1)c1ccc2c(c1)OCCO2 | -38% | 6µM* | -5% | . | . | -4%
Cc1oc(-c2nc3ccccc3n2C)cc1C(=O)c1ccccc1 | 0.5µM* | 0.38µM* | 0.32µM* | 1.6µM* | ? | 1.8µM*
Cn1c(SCc2ccccc2F)nnc1-c1ccccn1 | 4µM* | ? | 2.2µM* | 11µM* | -5% | ?
CCOc1ccc(-c2cc(CCCC(=O)Nc3cccc(OC)c3)no2)cc1 | -19% | 6.7µM* | -21% | 12% | 2% | 5%
O=C(CC(C(=O)NCc1ccccc1)c1nc2ccccc2c(=O)[nH]1)NCc1ccccc1 (stereo not given) | -4% | 1% | 1% | . | . | 0%
CCOc1ccccc1NC(=O)Cn1c(=O)n(CCCC(=O)NCCOC)c(=O)c2cc(OC)c(OC)cc21 | . | -3% | . | -3% | . | .
O=C(O)/C=C/c1ccc([N+](=O)[O-])o1 | -4% | 3% | -4% | 6% | 7% | 0%
CCCSc1nnc2c(n1)OC(c1sccc1C)Nc1ccccc1-2 (stereo not given) | . | ? | . | 3.2µM* | . | .
NC(=O)CN(N=Nc1cccc([N+](=O)[O-])c1)c1cccc([N+](=O)[O-])c1 | -9% | -1% | 3% | -29% | 2% | -4%
Cc1cc(C)cc(NC(=O)NC(C)C2CCCO2)c1 (stereo not given) | -1% | ? | -1% | . | 2% | 0%
c1ccc(-c2cnc(CSc3nnc4ccccn34)o2)cc1 | 1.6µM* | 11µM* | 1µM* | 11µM* | -6% | 4.1µM*
Clc1ccccc1OCc1nc(-c2ccccn2)no1 | 0.45µM* | 1.9µM* | 0.32µM* | 4.5µM* | -12% | 4.6µM*
COc1ccc(C(=O)Nc2nc3ccc(S(C)(=O)=O)cc3s2)cc1 | 2% | ? | 16% | 6% | -4% | 3%
Cc1ccccc1OCC(=O)Nc1ccccc1CO | 14% | ? | -6% | 20% | 1% | 1%
Cc1cc(C)c(NC(=O)CSc2nc(=O)n(Cc3cccnc3)c3c2CCC3)c(C)c1 | . | -8% | . | . | . | .
CCOc1ccccc1NC(=O)CSc1nc2c(oc3ccccc32)c(=O)n1-c1ccc(F)cc1 | . | -2% | . | -1% | . | .
COc1ccc(-c2cc(-c3ccc(OC)cc3)[nH]n2)cc1 | 2.8µM* | 8.5µM* | ? | 10% | 14% | ?
CC(=O)Nc1ccc(/C=C/c2ccc3c([N+](=O)[O-])cccc3n2)cc1 | ? | ? | 1.1µM* | ? | -1% | ?
CCOc1ccc(/C=N/n2c(SC)nnc2-c2ccccc2)cc1OCC | 3% | 2% | 2% | -13% | -4% | 3%
O=C1NC(=Nc2ccccc2)S/C1=C/c1cccnc1 | -4% | ? | 3% | -14% | -1% | 14%
O=C(Cn1nc([N+](=O)[O-])nc1Br)NC(c1ccccc1)c1ccccc1 | -2% | 5% | -4% | -17% | 6% | 1%
Oc1[nH]c2ccccc2c1N=Nc1nc2ccccc2s1 | 3.5µM* | 1.3µM* | 1.1µM* | 2.5µM* | -11% | 0.46µM*
O=S(=O)(c1ccc(-c2nc3ccccc3s2)cc1)N1CCCC1 | ? | -12% | 2.8µM* | -13% | 10% | ?
COc1cc(NC(=O)c2oc3ccccc3c2C)ccc1NC(=O)c1ccco1 | 25% | 5.4µM* | ? | . | . | -6%
CC(C)N(CC(=O)O)CC(=O)O | . | . | . | -12%[9.22 µM] | -5%[7.66 µM] | .
